Assay results: PubChem BioAssay AID1259370 (Center for Chemical Genomics, University of Michigan, 2018)
About 680 (0.72%) of roughly 94,000 compounds were called active. Cut-off read from the data, not from the text of the source: active = z-score above about 3.2; inactive = the rest. The full list was thinned out, with actives kept by preference.

molecular target: M-phase inducer phosphatase 2 (Homo sapiens) + Cyclin-dependent kinase 2 (Homo sapiens) + Cyclin-A2 (Homo sapiens) (UniProt P30305+P24941+P20248); assay: primary biochemical HTRF screen for inhibition of M-phase inducer phosphatase 2 binding to cyclin-dependent kinase 2/cyclin A (AID 1259370); conditions: HTRF CDC25B-CDK2/CyclinA binding, anti-His/anti-Flag; stronger effect = higher value

| Structure (SMILES) | z-score |
| --- | --- |
| O=c1c(S(=O)(=O)c2ccc(Cl)cc2)c[nH]c2ccc(F)cc12 | 0.19 (inactive) |
| CCOc1cc(-n2cnnn2)c(OCC)cc1N | 14.4 (active) |
| Cc1ccc(N(CC(=O)NC(C(C)C)C(C)C)S(C)(=O)=O)cc1Cl | -1.52 (inactive) |
| CCOc1ccc(N2CSC3=C(C#N)C(c4ccc(SC)cc4)CC(=O)N3C2)cc1 (stereo unspecified) | 6.74 (active) |
| CN1C(=O)c2ccccc2C(C(=O)Nc2ccc3c(c2)OCO3)C1c1cn(C)c2ccccc12 (stereo unspecified) | -2.4 (inactive) |
| O=C(COc1ccc(Cl)cc1)Oc1ccc2ccccc2c1 | -1.03 (inactive) |
| COC(=O)C1=C(OC(=O)COc2ccccc2)c2ccccc2S(=O)(=O)N1C | -1.66 (inactive) |
| CCCCn1c2ccccc2c2nc3ccccc3nc21 | 19.8 (active) |
| C=C1c2cc(OCC)ccc2NC(=O)N1c1ccc(Cl)cc1 | -0.12 (inactive) |
| Cc1ccc(CC2CC(=O)N(c3nc(C)cc(C)n3)C2=O)cc1 (stereo unspecified) | -0.93 (inactive) |
| CCOC(=O)C1=C(C)NC2=C(C(=O)CC(c3cccs3)C2)C1c1cc(Br)ccc1F (stereo unspecified) | -0.66 (inactive) |
| COCCCn1c(SC2CCOC2=O)nc2c(sc3ccccc32)c1=O (stereo unspecified) | -3.05 (inactive) |
| COc1ccc(OC)c(C2CC(=O)N3CN(Cc4ccco4)CSC3=C2C#N)c1 (stereo unspecified) | -3.58 (inactive) |
| O=C1c2cccnc2C(=O)N1c1ccc(-c2nc3ccccc3o2)cc1 | 1.03 (inactive) |
| Cc1ccc(NC(=O)CSc2nc(N)c3c4c(sc3n2)COC(C(C)C)C4)cc1 (stereo unspecified) | -24.7 (inactive) |
| Cc1ccccc1NC(=O)NCc1ccco1 | -0.44 (inactive) |
| CCCCCCn1c(C2CCCO2)nc2ccccc21 (stereo unspecified) | -2.17 (inactive) |
| CC1=C(c2cccc(Br)c2)S(=O)(=O)N=C1Nc1ccccc1C | -2.29 (inactive) |
| COc1ccc(C(=O)CC2(O)C(=O)N(C(C)C)c3ccccc32)c(OC)c1 (stereo unspecified) | -1 (inactive) |
| Cc1nc2c3ccccc3n3c(CCCC(=O)N4CCC(C(N)=O)CC4)nnc3n2n1 | 0.97 (inactive) |
| CCOc1ccc(C2CC(=O)Nc3nc(SC)[nH]c(=O)c32)cc1OC (stereo unspecified) | -2.13 (inactive) |
| CN1CCN(c2cc(NCCCC(=O)O)c3c4c(onc24)-c2ccccc2C3=O)CC1 | 0.14 (inactive) |
| O=C(Nc1ccccc1)N1CCN(Cc2ccccc2)CC1 | 4.1 (inactive) |
| Cn1c(=O)c2c(ncn2CC(=O)NCC2CCCO2)n(C)c1=O (stereo unspecified) | -1.02 (inactive) |
| O=C(NCCN1CCOCC1)c1nnc(CS(=O)(=O)c2ccccc2)o1 | -1.86 (inactive) |
| COc1cccc([C@@H]2Nc3ccc(S(=O)(=O)Nc4ccccc4)cc3[C@@H]3C=CC[C@@H]32)c1 | -1.16 (inactive) |
